# From PubChem BioAssay (NCI)
# Compounds without any hit were thinned out: in the full panel of roughly 83,000, 20% have a hit.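 Testing used 96-well plates and a 48-hour single-concentration exposure. Example: -40 means 40% of the starting cells died.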 Unmarked numbers belong to inactive results. Activity calls are given as the source filed them.
# Tested on: M14 melanoma
# Experiment: NCI-60 one-dose screen, 48 h (100 = growth as untreated, 0 = no growth, -100 = all killed)
# Settings: 10 µM
# Protocol: Growth inhibition of the M14 human tumor cell line is measured as a screen for anti-cancer activity. Cells are grown in 96 well plates and exposed to the test compound for 48 hours. Compounds are tested at a single concentration, which is 10^-5 M for most compounds. The reported endpoint is percent growth (GI% or GIPRCNT), where numbers from 0 - 100% represent growth inhibition, and numbers from -100% - 0 represent cell death. For example, a value of 40 represents 60% growth inhibition. A value of 0 means no net growth occurred over the course of the experiment. A value of -40 indicates 40% of cells at the beginning of the experiment died by the end of the experiment. A value of -100 means all cells are dead at the end of the experiment.
# NCI-60 Human Tumor Cell Lines Screen was performed using the standard one-dose NCI protocol, which is described in more detail at https://dtp.cancer.gov/discovery_development/nci-60/default.htm.
# Compounds with GIPRCNT values below 10 were considered active. Activity score was based on GIPRCNT using the following formula: […]
# Score is 0 for GIPRCNT values of 100 or above, 50 for GIPRCNT values of 0, and 100 for GIPRCNT values of -100.
row,SMILES,growth
1,COc1cc(OC)cc(-c2ccc(-c3ccc(C(=N)N)cn3)o2)c1,-77.9% (active)
2,O=S(=O)(NC1c2ccccc2Oc2ccccc21)c1cc(Cl)ccc1Cl,98.9%
3,CN(C)c1ccc2c(c1)OC(N)=C(C#N)C2c1ccc2c(c1)CCO2 (stereo not given),10%
4,C[C@@H]1N=C(c2ccc(Br)cc2)Nc2nc3ccccn3c2C1=O,31.8%
5,CCC1(C)OC(=O)NC1=O (stereo not given),97.2%
6,COC(=O)[C@]12CC[C@@H](C)[C@H](C)[C@@H]1C1=CC[C@@H]3[C@@]4(C)C[C@@H](O)[C@H](O)[C@@](C)(CO)[C@@H]4[C@H](O)C[C@@]3(C)[C@]1(C)CC2,-71.3% (active)
7,C=CCN1C(=O)/C(=C\c2ccc3c(c2)CCC3)SC1=S,101%
8,CC(C)c1[nH]nc2c(NCc3ccc(-c4ccccn4)cc3)nc(SCCN(C)C)nc12,-32.9% (active)
9,CCOC(=O)Cn1nnc(-c2ccc(OCc3ccccc3F)cc2)n1,75.1%
10,CCCCCCCCCCCCCCCC(=O)N1CCN(C)CC1,80.2%
11,COc1cc(-c2nc3ccccc3[nH]2)ccc1OCC(=O)N=Nc1c(O)[nH]c2ccccc12,83.3%
12,Cn1cnc([N+](=O)[O-])c1/C=C1\Oc2ccc(Cl)cc2C1=O,87.5%
13,CCCCn1c(=O)[nH]c(N)c(C(c2ccc(Cl)cc2)c2c(N)[nH]c(=O)n(CCCC)c2=O)c1=O,35%
14,C=C1C(=O)O[C@H]2[C@H]1CC/C(COC(=O)OCCCCCOC(=O)OC/C1=C/CC[C@@]3(C)O[C@H]3[C@H]3OC(=O)C(=C)[C@@H]3CC1)=C\CC[C@@]1(C)O[C@@H]21,-45.5% (active)
15,CCCCCc1cc[n+](CC(=O)c2ccc(Cl)cc2)cc1,85.9%
16,CCOC(=O)c1sc(NC(=O)c2cc(OC)c(OC)c(OC)c2)nc1C,118%
17,COc1ccc2oc(=O)cc(C3c4ccc([nH]4)C(c4cc(=O)oc5ccc(OC)cc45)c4ccc([nH]4)C(c4cc(=O)oc5ccc(OC)cc45)c4ccc([nH]4)C(c4cc(=O)oc5ccc(OC)cc45)c4ccc3[nH]4)c2c1 (stereo not given),3.08% (active)
18,O=C1c2cc(Cl)ccc2-c2c(O)cc(Cl)cc21,91.8%
19,CCCCCCCCCCCCCCCCCBr,109%
20,O=C(N/N=c1/ccoc2cccnc12)N1CCN(c2ncccn2)CC1,14.5%

row,SMILES,growth
1,COc1cc(-c2nc3cc(Cl)c(Cl)cc3[nH]2)ccc1OCC(=O)NN,95.1%
2,O=C(CCc1ccccc1)N1CCN(C(=O)CCc2ccccc2)CC1,95.9%
3,COc1cc(CSc2nc3ccc(Cl)cc3c(=O)n2Cc2ccccc2)cc(OC)c1OC,35.4%
4,O=[N+]([O-])c1ccc2c(c1)Cc1cc(I)ccc1-2,101%
5,CCCCCCCCCCCCCC[n+]1ccc(C)cc1,-72.7% (active)
6,CCN1CCOC1C(C)C (stereo not given),93.7%
7,C#C[C@]1(O)CC[C@H]2[C@@H]3CC[C@H]4CC(F)(F)CC[C@]4(C)[C@H]3CC[C@@]21C,80.4%
8,CN(C)CCCN(Cc1ccccc1O)C(=S)Nc1ccc(Cl)cc1,108%
9,Nc1ccc(Sc2ccc3c4c2cccc4c(=O)n2c4ccccc4nc32)cc1,45.4%
10,CCCCCCN=C(N)CCCCCCCCCCC(N)=NCCCCCC,23.2%
11,O=[N+]([O-])c1ccc(Br)o1,104%
12,COc1cc(-c2cc(/C=C/C(C)=O)[nH]n2)cc(OC)c1OC,84.9%
13,CCCCCCCCCCCC(c1ccccc1)N(C)C (stereo not given),104%
14,CCN(CC)CCn1c(=N)n(CC(O)c2ccc(Cl)c(Cl)c2)c2ccccc21 (stereo not given),-58.6% (active)
15,NS(=O)(=O)c1ccc(N2N=C(c3ccc(-c4ccccc4)cc3)CC2c2ccc(Cl)cc2)cc1 (stereo not given),98.2%
16,COc1ccc(CSc2nc3cc(OC)c(OC)cc3c(=O)n2-c2ccc(OC)cc2OC)cc1,97%
17,COc1cc(C2C=C(c3ccc(Cl)cc3)N=C3SC(C)=CN32)cc(OC)c1OC (stereo not given),95%
18,CCN(CC)CC(O)CNc1ccnc2cc(Cl)c(Cl)cc12 (stereo not given),106%
19,Cc1ccc(S(=O)(=O)Nc2cccc3[nH]c(C(F)(F)F)nc23)cc1,15.2%
20,Clc1cc(Cl)c(OCCCCCCN2CCNCC2)c(Cl)c1,-43.9% (active)
